Pf Dd2 growth = qHTS Primary assay for Inhibitors of Plasmodium falciparum Dd2 growth in vitro; actives 4.3% (n = 120,000); P. falciparum Dd2 growth, SYBR Green, 72 h; Potency, µM (top dose mostly 28.9 µM), actives largely listed as inhibitors; AID 1347417, 2020; active means well fitted inhibition curve with a large enough effect; further: nearly all actives have a fitted effect of over 65% in size
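Infected erythrocytes (Dd2, 0.3% parasitemia, 2.5% hematocrit final) are added to compound in RPMI-1640/Albumax II medium, grown 72 h at 37C in low oxygen, then lysed with saponin/Triton-X containing SYBR Green and read by fluorescence.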
Of the large screens only hits and unclear results are named; the others gave an inactive call. Many of the other results were omitted from the sample, so hits are more common in it than they were.

Cc1cc(F)ccc1NC(=O)c1sc2nc(-c3cccs3)ccc2c1N	none
O=C(Nc1ccc2ncnc(N3CCCCC3)c2c1)c1ccc(F)c(F)c1	none
Cc1ccn2c(Nc3c(C)cccc3C)c(-c3ccsc3)nc2c1	Pf Dd2 growth 11µM
O[C@]1(c2ccccc2)CCN(Cc2ccncc2)C[C@H]1N1CCCC1	Pf Dd2 growth 0.71µM
Cc1ccc(NC(=O)Cn2c(=O)n(CCCCC(=O)NCc3ccccc3Cl)c(=O)c3ccccc32)cc1	none
NC(=O)CCn1cc(CN(CCO)Cc2ccccc2F)c2ccccc21	Pf Dd2 growth 2.2µM
CN(C)C[C@@H]1CN(c2ccncn2)C[C@H]1NC(=O)c1ccc(Br)o1	none
COC(=O)c1ccc(NC(=O)NC(C)c2c(-n3cccc3)sc(C)c2C)cc1 (stereo not drawn)	none
COc1ccc(S(=O)(=O)N2CCC3(CC2)CC(OCC2CC2)CCO3)cc1 (stereo not drawn)	Pf Dd2 growth 3.5µM
COCCn1cc2c3c(cccc31)CN(C(=O)c1cccc(C(F)(F)F)c1)CC2	none
COc1ccc(-c2cc(N3CCN(C(=O)c4ccc(F)cc4F)CC3)n[nH]2)cc1	none
O=C(NCCc1ccncc1)C1CN(C(=O)CCCc2ccccc2)CC12CCOCC2 (stereo not drawn)	none
O=C1NC2(CCN([S+](=O)([O-])c3ccccc3)C2)COc2ccccc21 (stereo not drawn)	none
COc1cncc(Nc2ncc(-c3cccc(N(C)C)c3)c3c2OCC3)c1	Pf Dd2 growth 7.1µM
Cc1ccc2cc3cc(C(=O)Nc4ccc(F)cc4Cl)oc3nc2c1	none
COc1ccc(N2Cc3cccc(C(=O)Nc4ccc(C)cc4)c3C2=O)cc1	none
CN(C)C[C@@H]1CN(C)C[C@H]1NC(=O)c1ccc(F)cc1F	none
COCCN1CCCCCC(O)c2cc(C(=O)NCC3CC3)ccc21 (stereo not drawn)	none
COc1ccc(N2CCN(C(=O)CCc3c(C)nc4cc(-c5ccc(Cl)cc5)nn4c3C)CC2)cc1	none
Cc1cnc(CCNC(=O)NC(C)C)n1C1CC1	none
CNC(=O)c1cccc(-c2cnc(Nc3ccc(Cl)cn3)c3c2CCO3)c1	none
CCCN(C)c1nccnc1OC1CCN(C(=O)c2ccc(F)cc2)C1 (stereo not drawn)	Pf Dd2 growth 10µM
CCN1CCN(CCN2CC3(CCN(C(=O)c4ccsc4)CC3)OC2=O)CC1	none
COc1cc(NS(=O)(=O)c2ccc(NC(=O)COc3ccc(Cl)cc3Cl)cc2)nc(OC)n1	none
COc1cccc2[nH]c(C(=O)NCc3ccc4c(c3)CCN4C(=O)c3ccc(F)cc3)cc12	none
CC(C)CN1CC(COc2cccc(C(F)(F)F)c2)Oc2ccnc(-c3ccc(OCC(=O)O)cc3)c2C1=O (stereo not drawn)	none
Cc1noc(C)c1-c1cc2cc(C(C)C)oc2c(NC2CCOCC2)n1	Pf Dd2 growth 11.2µM
Cc1ccc(-c2nc3c(cnn3-c3ccccc3)c(=O)n2-c2ccc(Cl)cc2)cc1	none
CN1CC(c2ccccc2)CC2(CCN(C(=O)c3ccccc3)CC2)C1 (stereo not drawn)	none
CCOC(=O)C1CCCN(C(=O)Cn2ncc3c(C)n(Cc4ccc(Cl)cc4)c(C)c3c2=O)C1 (stereo not drawn)	none
CCN(CC)CCSc1nnc2c3cc(F)ccc3n(CC)c2n1	none
O=C(NCc1ccco1)c1ccc2c(c1)N(Cc1ccc(Cl)cc1)C(=O)c1ccccc1S2	none
Cc1ccc(CN2CCCOCCNC(=O)[C@@H]3CCCC[C@@H]32)s1	Pf Dd2 growth 5µM
Cc1cccc(C)c1-c1nc(C(=O)NC2CC2)n2ccccc12	none
CCOc1ccc(-c2nnc(SCC(=O)NC(C)CC)nc2-c2ccc(OCC)c(OC)c2)cc1OC (stereo not drawn)	none
C[C@]1(CO)[C@H]2Cc3sc(NC(=O)c4c(F)cccc4F)nc3[C@@H](CC(=O)O)[C@]2(C)CC[C@H]1O	none
CC1Oc2ccc(NC(=O)c3ccc(F)cc3F)cc2CN(CCc2ccccc2)C1=O (stereo not drawn)	none
CCOc1cc(=O)n2c(c1C(=O)Nc1ccccc1)CCCC2	none
COCCC(=O)N1CC(COC)C2(CCNCC2)C1 (stereo not drawn)	none
COc1ccc(CCNC(=O)C2(c3ccc(OC)cc3)CCOCC2)cc1	none
COc1ccc(CN(C)CC2[C@H]3CNC[C@@H]23)c2cccnc12 (stereo partly drawn)	none
Cc1cccc(NC(=O)N2CCCC(Cn3cnc4cccnc43)C2)c1 (stereo not drawn)	none
Cc1noc([C@@H]2CN(Cc3ccc(OC(F)(F)F)cc3)C[C@H]2CO)n1	none
CCc1ccccc1Nc1ncnc2c1cnn2-c1ccc(C)cc1C	none
C=CCNC(=O)N[C@H]1[C@H](O)[C@@H](Sc2ccccc2)[C@@H]2OC[C@H]1O2	none
Cn1cncc1-c1nnc([C@H]2CCN(CC3CCCCC3)C2)o1	none
Cc1ccc(NC(=O)Cn2c(N3CCCCC3)nc(C)c(C)c2=O)cc1Cl	none
Cc1ccc(CN2CCCC(c3nc(C(C)C)no3)CCNC(=O)CC2)o1 (stereo not drawn)	none
CCOc1cc(=O)n2c(c1C(=O)NCCc1ccc(OC)c(OC)c1)CCCC2	none
Cc1ccc(-n2nc3n(c2=O)CCN(C(=O)c2ccccc2C)C3)cc1	none
COc1ccc(-c2ccc(NS(=O)(=O)c3ccccc3)cc2)nn1	none
Cc1ccccc1Cn1c(CCCNC(=O)C2CCCCC2)nc2ccccc21	none
Cc1cc2nc3n(c(=O)c2n1CC(=O)Nc1ccccc1)CCC3	none
c1nc(-c2cc(NC3CCNCC3)nc3[nH]ccc23)c2sccc2n1	none
CC(=O)N[C@@H]1C=C[C@@H](c2c(C)nn(-c3ccc(C)c(Cl)c3)c2C)C1	none
O=C(O)c1ccc(-c2cccnc2)cc1	none
COc1cc(-c2[nH]ncc2CN2CCCC2c2ccccn2)cc(OC)c1OC (stereo not drawn)	none
N#Cc1ccc(C(=O)Nc2cccc(-c3nnc4n3CCCC4)c2)cc1	Pf Dd2 growth 1.3µM
CCOC(=O)c1sc(N2C(=O)c3oc4ccc(F)cc4c(=O)c3C2c2cccc(OC)c2)nc1C (stereo not drawn)	none
Cn1cc(CN2CC[C@H](c3nc4ccccc4[nH]3)C2)c2ccccc21	none
COc1ccccc1C(=O)N[C@H]1[C@H](O)[C@H](O)C[C@@H]1c1ccc(C(F)(F)F)cc1	none
N#Cc1cccc(C(=O)Nc2ccc([C@@H](O)[C@H]3COCC(=O)N3)cc2)c1	none
CC1=C[C@@H](CNC(=O)C2CCCCC2)[C@H](C(C)C)C[C@H]1Cc1nc2ccc(C)cc2[nH]1	Pf Dd2 growth 11µM
O=C(CCC1CCCN(C(=O)Cc2c[nH]c(=O)[nH]c2=O)C1)Nc1ccccc1F (stereo not drawn)	none
CCN(CC)C(=O)c1cc2c(n1C)CCN(Cc1ccc(F)cc1)C2	Pf Dd2 growth 8.9µM
CC(=O)N1C[C@@H]2C[C@H](C1)c1ccc(NC(=O)COc3ccccc3)c(=O)n1C2	none
O=C(c1ccc(C(F)(F)F)cc1)N1CCC2(CC1)COc1ccccc1CN2	none
COc1cccc(-c2ccc(CN3CCN(c4cc(Cl)ncn4)C(=O)C3)cc2)c1	none
O=C1c2cnc(-c3cccc(C(F)(F)F)c3)nc2OCCN1CC1CC1	none
CCOc1ccccc1CN1CCCCCCNC(=O)CC1c1ccccc1 (stereo not drawn)	Pf Dd2 growth 11.2µM
COc1ccccc1NC(=O)Cn1c(=O)n(-c2cccc(C(C)=O)c2)c(=O)c2c3c(sc21)CN(C(C)=O)CC3	none
COc1cccc(CN2CCCCCNC(=O)CC2c2ccccc2)c1OC (stereo not drawn)	Pf Dd2 growth 11.2µM

Screening results as filed in PubChem BioAssay.
